# JMJD2A Tudor inh: JMJD2A Tudor domain (human) inhibition. Potency, µM (series often up to 114 µM), inactives show at the top dose activity change, negative = inhibition, usual class: inhibitors. AID 504339. AlphaScreen JMJD2A-Tudor / H3K4me3 peptide binding. hit rate 4.4% among 390,000. O75164; note: % is set by controls: 0 for no effect and ±100 for the full control effect; nearly all actives have a fitted effect of over 50% in size
# Target sequence (O75164 whole entry, looked up, the tested form may be a part): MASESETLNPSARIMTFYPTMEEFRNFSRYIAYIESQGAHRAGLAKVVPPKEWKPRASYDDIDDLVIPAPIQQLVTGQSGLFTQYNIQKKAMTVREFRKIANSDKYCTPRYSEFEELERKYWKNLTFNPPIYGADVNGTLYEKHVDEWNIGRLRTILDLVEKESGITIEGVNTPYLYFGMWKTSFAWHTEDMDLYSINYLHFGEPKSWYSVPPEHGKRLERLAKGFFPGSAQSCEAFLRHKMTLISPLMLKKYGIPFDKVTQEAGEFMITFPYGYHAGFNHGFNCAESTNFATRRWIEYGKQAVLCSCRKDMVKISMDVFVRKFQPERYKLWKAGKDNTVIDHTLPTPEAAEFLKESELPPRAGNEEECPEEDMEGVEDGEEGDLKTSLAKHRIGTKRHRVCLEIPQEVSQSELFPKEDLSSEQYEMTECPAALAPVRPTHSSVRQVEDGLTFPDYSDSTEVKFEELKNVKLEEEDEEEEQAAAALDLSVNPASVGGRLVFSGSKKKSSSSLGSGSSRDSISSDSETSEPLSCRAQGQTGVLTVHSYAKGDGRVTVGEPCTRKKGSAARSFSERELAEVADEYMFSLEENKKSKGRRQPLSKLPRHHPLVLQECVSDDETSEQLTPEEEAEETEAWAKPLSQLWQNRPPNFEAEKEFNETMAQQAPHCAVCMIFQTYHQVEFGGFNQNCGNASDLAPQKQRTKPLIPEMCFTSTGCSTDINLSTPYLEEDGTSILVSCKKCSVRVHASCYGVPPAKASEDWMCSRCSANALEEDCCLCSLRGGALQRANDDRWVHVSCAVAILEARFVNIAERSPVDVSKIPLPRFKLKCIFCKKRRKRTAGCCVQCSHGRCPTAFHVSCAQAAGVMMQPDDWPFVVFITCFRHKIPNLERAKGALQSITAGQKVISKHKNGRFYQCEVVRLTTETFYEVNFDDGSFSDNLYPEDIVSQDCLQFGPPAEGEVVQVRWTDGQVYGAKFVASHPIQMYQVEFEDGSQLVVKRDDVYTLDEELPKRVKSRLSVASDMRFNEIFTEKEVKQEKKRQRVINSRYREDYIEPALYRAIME
# HP1b chromo inh: HP1-beta chromodomain-methylated histone interaction inhibition; hit rate 0.56% among 390,000; P83916; AlphaScreen HP1-beta / biotin-H3K9me3 peptide binding; Potency, µM (titrated, usually from 114 µM), for the others: at the highest dose activity change, negative = inhibition, most hits filed as inhibitors; AID 540317; note: nearly all actives have a fitted effect of over 70% in size
#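 Compound inhibition of the preformed complex between 50 nM HP1-beta and 50 nM biotinylated H3K9me3 peptide was read by AlphaScreen. Buffer was PBS pH 7.4 with 0.01% Tween-20. Incubations ran 30 min at room temperature, with 10 ug/mL donor/acceptor beads.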
# Sfp inh: Sfp phosphopantetheinyl transferase inhibition. Q9F4F7. Biochemical Sfp PPTase activity, qHTS. Potency, µM, without a hit: largest response in the series, negative = inhibition, actives largely listed as inhibitors. hit rate 3.5% among 310,000. AID 1490;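 note: the enzyme is Sfp with the accession as filed and its product quenches rhodamine fluorescence; 0% = enzyme reaction without inhibitor and -100% = no enzyme wells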
#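 With Hepes-Na pH 7.6 buffer containing 10 mM MgCl2, Sfp (15 nM) modified BHQ-2-YbbR (12.5 uM) using rhodamine-CoA (5 uM). Two reads 30 minutes apart at 525/598 nm yielded each well's rate.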
# BAZ2B block: BAZ2B (human) inhibition | Q9UIF8 | AlphaScreen BAZ2B-H3K14Ac peptide displacement | Potency, µM (titrated, usually from 114 µM), without a hit: top-dose activity change, negative = inhibition, usual class: inhibitors | hit rate 4.4% among 360,000 | AID 504333; note: % is set by controls: 0 for no effect and ±100 for the full control effect; nearly all actives have a fitted effect of over 60% in size
#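 In this displacement format the biotinylated H3(5-23) peptide acetylated at Lys14 serves as ligand at 50 nM, with BAZ2B at 50 nM in PBS pH 7.4 containing 0.01% Tween-20. Donor and acceptor beads are 10 ug/mL final.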
# G9a block: G9a (human) methyltransferase inhibition; G9a H3K9 monomethylation, AlphaScreen, 2 h; Potency, µM (series often up to 102 µM), for inactives: at the top dose activity, negative = inhibition, actives largely listed as inhibitors; hit rate 8.8% among 350,000; note: % is set by controls: 0 for no effect and ±100 for the full control effect; nearly all actives have a fitted effect of over 75% in size
#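 Compounds were preincubated with 20 nM G9a for 15 min, after which biotinylated H3K9 peptide (500 nM) and SAM (20 uM) started a 2 h room-temperature reaction. Monomethylated product was quantified by antibody-based AlphaScreen chemiluminescence.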
# L3MBTL1 block: L3MBTL1 (human) inhibition. AID 485360. AlphaScreen L3MBTL1–H3K9me1 peptide binding. Q9Y468. hit rate 0.66% among 230,000. Potency, µM (highest dose often 57.1 µM), for inactives: at the top dose activity, negative = inhibition, hits mostly inhibitors; note: % is set by controls: 0 for no effect and ±100 for the full control effect; nearly all actives have a fitted effect of over 60% in size
#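 AlphaScreen assay: L3MBTL1 (50 nM final) was preincubated 30 min at room temperature with biotinylated H3(1-15)K9me1 peptide (75 nM final), then 30 min with library compounds; streptavidin donor and nickel chelate acceptor beads (10 ug/mL final) added, 30 min dark.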
# An asterisk follows results filed as active; ? = inconclusive; · = not tested or not shown; [ ] = another dose, or the depositor's remark. Compounds with a hit are over-represented: about 12% of the library has one in this group of screens. Calls come from the whole dose curve; as a rule, active = well fitted curve in the direction sought with a large enough effect; inconclusive = small, poorly fitted or top-dose-only effect, or another doubt; inactive = no such curve, though single readings can be large; an effect the other way counts as inactive or inconclusive. Potency is the fitted concentration of half-maximal effect.
SMILES,JMJD2A Tudor inh,HP1b chromo inh,Sfp inh,BAZ2B block,G9a block,L3MBTL1 block
CCOC(=O)C1CCCCN1Cc1ccc(F)cc1 (stereo not drawn),4.5µM*,?,-28%,50µM*,10µM*,·
CCOc1ccc(CCNC(=O)c2cn(CC)c3ccc(S(=O)(=O)N4CCCCCC4)cc3c2=O)cc1OCC,?,-8%,·,·,-38%[59 µM],·
O=[N+]([O-])c1ccc(/C=N/Nc2nc(NCc3ccccc3)nc(N3CCOCC3)n2)cc1,-25%,57%,-9%,-6%,30%,?
Cc1ccc2cc(/C=N/NC(=O)c3ccc(F)cc3)c(Cl)nc2c1,-20%,13%,-1%,-8%,67%[59 µM],·
Cc1cccc2nc(-c3ccccn3)c(Nc3ccc(F)cc3)n12,45µM*,19%,·,16µM*,-3%[59 µM],·
COc1cc(C2c3c(oc4ccccc4c3=O)C(=O)N2Cc2ccccc2Cl)ccc1O (stereo not drawn),-18%,32%,·,1%,-15%[59 µM],·
CC1CCN(C(c2ccccc2)c2sc3nc(-c4ccco4)nn3c2O)CC1 (stereo not drawn),-11%,10%,·,-21%,-21%[59 µM],·
Cc1cc(C(=O)COC(=O)Cc2n[nH]c(=O)c3ccccc23)c(C)n1-c1ccc2c(c1)OCCO2,-31%,4%,-13%,-11%,50µM*,-6%
Cn1cnc2nc[nH]c2c1=S,3.5µM*,12%,·,·,·,·
COc1ccccc1CN1CC[C@@]2(CCCN(C(=O)c3ccco3)C2)C1,·,·,14%,·,0%[12.7 µM],·
CCOC(=O)CCCNC(=O)COC(=O)[C@@H]1CCCN1S(=O)(=O)c1ccc(Cl)cc1,7%[57.1 µM],40%,-1%,23%,50µM*,-11%
CCOC(=O)c1ccc(N=Nc2c(C)[nH]n(-c3ccccc3)c2=O)cc1,?,-27%,-15%,?,4µM*,-4%
CCN(CC)CCCN1C(=O)C(O)=C(C(=O)c2ccco2)C1c1cc(OC)ccc1OC (stereo not drawn),·,·,-6%,14%,?,-2%
CCOC(=O)C(=NC(C)(C)C)NNc1cc(Cl)ccc1Cl,?,-2%,-7%,?,18µM*,0%
O=C(NCCCN1CCN(c2ccccc2)CC1)c1ccc2nc(CCc3ccccc3)oc2c1,?,-4%[57 µM],·,-37%,?,·
CCCCOc1ccc(C(=O)Nc2cc(-c3cn4cccnc4n3)ccc2OC)cc1,-11%,17%[57 µM],·,-2%,12%[59 µM],·
O=C(Nc1ccc2ncccc2c1)c1ccccc1,22µM*,-30%,-1%,-31%,·,1%
Cc1cccc(NC(=O)c2nc(S(C)(=O)=O)ncc2Cl)c1,-26%,36%,·,-1%,8.9µM*,·
C=CCn1c(CCC(O)COCCC)n[nH]c1=S (stereo not drawn),22µM*,26%,-3%,-27%,-34%,-2%
Cc1cc(C)cc(N=Cc2c(O)c3ccccc3oc2=O)c1,-17%,34%,19%,-4%,10%,·
CCOc1ccc(C(=O)NCCc2sc(-c3ccc(OC)c(OC)c3)nc2C)cc1,-15%,12%[57 µM],·,-5%,18%[59 µM],·
O=c1[nH][nH]cc1C=Nc1ccc(Cl)cc1Cl,-3%,26%,11%,?,-6%,-5%
O=C(COC(=O)c1ccc2ncsc2c1)Nc1cccc(Cl)c1,0%,39%,·,2%,4%[12.7 µM],0%

# Assay outcomes deposited in PubChem by National Center for Advancing Translational Sciences (NCATS).
